Bioassay records: PubChem BioAssay, several laboratories
hcDAF12 agonist: activators of H. contortus DAF-12 nuclear receptor; hit rate 1.4% among 370,000; AID 652067; activation, % at 6.8 µM; HEK293 hcDAF-12 lit1-tk-luc reporter, luminescence; 0% DMSO, 100% Δ7-dafachronic acid;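 active = activation above the mean of all tested compounds plus 3 SD, cut at about 5.5% in these data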
hgDAF12 agonist: agonists of H. glycines DAF-12 nuclear receptor; HEK293 GAL4-hgDAF12 UAS-luciferase reporter, agonist luminescence; normalized to butyrate control; activation, % at 6.8 µM; hit rate 1.8% among 370,000;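 active = activation above a cutoff set at the mean of all screened compounds plus 3 SD, cut at about 10% in these data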
Wnt act: Wnt/beta-catenin pathway activation; hit rate 1.2% among 300,000; Wnt/beta-catenin reporter cell assay, activator, plate reader; activation, % at 9.35 µM; in the data active = activation above about 30%, passing the limit was not always enough; inconclusive = no clear call, values can overlap the other calls
DAX1 StAR inh: blocks DAX1 repression of SF-1 activated StAR promoter | hit rate 1.1% among 370,000 | inhibition, % at 6.8 µM | HEK293T StAR-luciferase reporter, SF-1/DAX-1 repression relief;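 active = inhibition above the mean over all tested compounds plus 3 SD, cut at about 3.6% in these data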;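 also: higher inhibition means more luminescence from relief of DAX-1 repression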
esBAF inh: SWI/SNF esBAF complex inhibition; mouse ES cells, Bmi1-luciferase knock-in reporter, 24 h; 100% = twice the neutral-well signal; reporter increase, % at 12.5 µM; hit rate 2% among 350,000; AID 602393; in the data active = activation above about 40%; inconclusive = no clear call, values can overlap the other calls;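 also: a rise in the Bmi1 reporter signal indicates esBAF inhibition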
ssDAF-12 act: S. stercoralis DAF-12 activation, primary screen | HEK293 ssDAF-12/GRIP1 lit1-tk-luc reporter, luminescence; % of 3 µM dafachronic acid response | hit rate 1% among 370,000 | AID 652126 | activation, % at 6.8 µM;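 active = activation above the mean over all tested compounds plus 3 SD, cut at about 0.9% in these data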
A number is an active result; i = inactive; ? = inconclusive; nt = not tested or not shown. An excerpt weighted towards active compounds, which were near 4.2% of everything screened.

SMILES	hcDAF12 agonist	hgDAF12 agonist	Wnt act	DAX1 StAR inh	esBAF inh	ssDAF-12 act
O=C(C[C@H]1C=C[C@@H](NS(=O)(=O)c2ccc(F)cc2)[C@@H](CO)O1)NCCN1CCCCC1	nt	nt	nt	nt	i	nt
O=C(Nc1nc2c(F)cc(F)cc2s1)C1CC1	i	i	i	i	49.3	i
CC(=O)N(C)C[C@@H]1Oc2ncc(C#Cc3ccccn3)cc2C(=O)N([C@@H](C)CO)C[C@H]1C	nt	nt	nt	nt	i	nt
C[C@@H]1CN([C@H](C)CO)C(=O)c2cc(NC(=O)Cc3ccccc3)ccc2O[C@@H]1CN(C)C(=O)Nc1ccc2c(c1)OCO2	nt	nt	nt	nt	i	nt
Oc1ccc(/C=C/c2ccc3cccc(O)c3n2)cc1Br	i	10	i	i	77	i
COc1ccccc1-c1ccc2n(c1=O)C[C@H]1[C@H](CO)[C@@H](C(=O)NC3CCC3)N(C(=O)NC(C)C)[C@@H]21	nt	nt	nt	nt	i	nt
O=c1cc(CN2CCN(c3ccccn3)CC2)nc2sccn12	5.7	i	i	i	nt	i
Cc1ccc(NC2=C/C(=N/S(=O)(=O)c3cccs3)c3ccccc3C2=O)cc1	5.8	i	i	i	nt	i
COc1ccc(/C=C/C(=O)c2cc3c(cc2N)OCO3)cc1	i	i	52	i	nt	i
C[C@@H]1CN([C@H](C)CO)C(=O)CCCn2cc(nn2)CO[C@H]1CN(C)Cc1ccc2c(c1)OCCN2C	nt	nt	nt	nt	i	nt
Cc1cccc(NC(=O)c2cc(-c3cc(C)c(C)cc3O)n[nH]2)c1	i	i	?	i	70.1	i
Cc1cc(O)ccc1Nc1nc(-c2cccnc2)cs1	i	12	i	i	i	i
CC(=O)c1c(C)[nH]c(C(=O)Nc2ccc(C)cc2Br)c1C	i	i	i	i	85.8	i
C[C@H]1CN([C@@H](C)CO)C(=O)c2cc(C#CC3CCCC3)cnc2O[C@H]1CN(C)Cc1ccncc1	nt	nt	nt	nt	i	nt
Cc1ccc([C@H]2C[C@H](O)[C@@H](n3cc(C4CC4)nn3)CN2Cc2cccs2)cc1	i	i	i	i	47	i
C[C@@H]1CN([C@H](C)CO)C(=O)c2cc(NC(=O)C3CC3)ccc2O[C@@H]1CN(C)S(=O)(=O)c1cn(C)cn1	nt	nt	nt	nt	i	nt
COc1ccc2c(c1OC)C(=O)N(c1ccccn1)C2	5.8	13	nt	i	i	1.3
CC(C)NC(=O)Nc1ccc2c(c1)C(=O)N([C@H](C)CO)C[C@@H](C)[C@H](CN(C)C(=O)c1ccccc1)OCCCC[C@H](C)O2	nt	nt	nt	nt	i	nt
Cc1ccc(SCC(=O)Nc2ccc(N3CCN(C)CC3)c(F)c2)cc1	i	i	40	i	i	i
COCC(=O)NC[C@@H]1[C@H](c2ccc(C3=CCCC3)cc2)[C@@H](CO)N1C(C)=O	nt	nt	nt	nt	i	nt
CC1CCCC(C)N1C(=O)c1cc(-c2ccc(Cl)c(Cl)c2)on1 (stereo unspecified)	i	i	nt	i	79.7	i
O=C(C1CCCC1)N1C[C@H]2[C@@H](c3ccccc31)[C@H](CO)N2C(=O)Nc1cccc(F)c1	nt	nt	nt	nt	i	nt
Cc1ccc(S(=O)(=O)N[C@@H]2CC[C@@H](CC(=O)N3CCC(Cc4ccccc4)CC3)O[C@@H]2CO)cc1	nt	nt	nt	nt	i	nt
CN(C)c1ccc(C2CC(c3cccc(NS(C)(=O)=O)c3)=NN2C(=O)c2ccccc2)cc1 (stereo unspecified)	i	i	i	i	i	i
O=C(Cn1nnc2ccccc2c1=O)N[C@@H](Cc1c[nH]c2ccccc12)C(=O)O	i	i	i	i	i	1.0
SMILES	hcDAF12 agonist	hgDAF12 agonist	Wnt act	DAX1 StAR inh	esBAF inh	ssDAF-12 act
CCOc1ccccc1NC(=O)CSc1nc2ccccc2nc1N1CCOCC1	i	i	i	i	i	i
C[C@@H]1CN([C@@H](C)CO)C(=O)c2cc(NC(=O)NC3CCCCC3)ccc2O[C@H]1CN(C)Cc1ccc2c(c1)OCO2	nt	nt	nt	nt	i	nt
CCc1ccccc1N=Nc1c(N)[nH]n(-c2ccccc2)c1=O	i	11	nt	i	nt	i
CC(=O)NS(=O)(=O)c1ccc(N=NN2CCCCC2)cc1	i	i	i	i	nt	i
C[C@@H]1CN([C@@H](C)CO)C(=O)c2cc(-c3ccc(F)cc3)cnc2O[C@@H]1CN(C)CC1CC1	nt	nt	nt	nt	i	nt
O=c1c2ccccc2oc2cc(NCCCN3CCOCC3)ccc12	i	12	44	i	43	i
COc1ccc(-c2csc(NC(C)=O)n2)cc1OC	i	i	i	i	i	i
C[C@H](CO)N1C[C@H](C)[C@H](CN(C)S(=O)(=O)c2ccccc2)Oc2ncc(Br)cc2C1=O	nt	nt	nt	nt	i	nt
COc1ccc(Nc2ccc(C(=O)O)cc2[N+](=O)[O-])cc1	i	i	i	i	nt	i
CSc1nc2ccc3nc(NC(=O)c4ccccc4)sc3c2s1	i	i	i	i	50	i
Cc1ccsc1C(=O)N/N=C/C=C/c1ccccc1[N+](=O)[O-]	i	i	nt	i	44.5	i
COCC(=O)Nc1ccc2c(c1)C(=O)N(C)C[C@H](OC)[C@H](C)CN(C(=O)NC(C)C)[C@@H](C)CO2	nt	nt	nt	nt	i	nt
CC(=O)c1ccc(S(=O)(=O)N(Cc2cc3cc4c(cc3[nH]c2=O)OCCO4)CC2CCCO2)cc1 (stereo unspecified)	i	i	i	i	46	i
CSc1nc2ccc(NC(=O)c3cc4ccccc4o3)cc2s1	i	12	58	i	nt	i
CCOC(=O)/C(C#N)=C1/C=CN(c2ccc(C)cc2)C=N1	i	i	i	i	47	i
O=C(CCN1CCCCC1)N[C@@H]1CC[C@H](CCn2cc(-c3ccc(F)cc3)nn2)O[C@H]1CO	nt	nt	nt	nt	i	nt
CCC(=O)N1[C@H](CO)[C@@H](c2ccc(C3=CCCCC3)cc2)[C@@H]1CN(C)C(C)=O	nt	nt	nt	nt	i	nt
O=C(N[C@@H]1CC[C@@H](CCNS(=O)(=O)c2ccccc2)O[C@@H]1CO)c1cccnc1	nt	nt	nt	nt	i	nt
COc1ccc(C(=O)O/N=C(\N)c2ccc(Br)cc2)cc1	i	i	34.5	i	58.7	i
CO[C@H](CN(C)S(=O)(=O)c1ccc(C)cc1)[C@@H](C)CN(Cc1ccccc1Cl)[C@H](C)CO	nt	nt	nt	nt	i	nt
CC1=NN(C(=O)CSCc2ccccc2)C(O)(c2ccccc2)C1 (stereo unspecified)	i	i	i	i	nt	i
O=C(NC1CCCCC1)N[C@@H]1CC[C@@H](CCNS(=O)(=O)c2ccccc2)O[C@H]1CO	nt	nt	nt	nt	i	nt
Cc1ccc(S(=O)(=O)Nc2ccc3c(c2)C(=O)N([C@@H](C)CO)C[C@@H](C)[C@H](CN(C)Cc2ccncc2)OCCCC[C@H](C)O3)cc1	nt	nt	nt	nt	i	nt
Fc1cc(F)c2nc(N3CCCCC3)sc2c1	i	i	i	i	66	i
Cc1ccc2nc3n(c(=O)c2c1)-c1cc2ccccc2cc1C(=O)NC3Cc1ccccc1 (stereo unspecified)	i	i	i	3.9	i	i
SMILES	hcDAF12 agonist	hgDAF12 agonist	Wnt act	DAX1 StAR inh	esBAF inh	ssDAF-12 act
CNc1nn(-c2cccc(Cl)c2)nc1N	i	i	nt	i	62	i
O=C(CN1CCOCC1)N1CCCCN2[C@@H](CO)[C@@H](c3ccc(-c4ccccc4F)cc3)[C@@H]2C1	nt	nt	nt	nt	i	nt
Fc1ccc(N2CCN(c3cnc4ccccc4n3)CC2)cc1	i	i	42	i	i	i
COc1cc(/C=N/OCC(=O)NC23CC4CC(CC(C4)C2)C3)ccc1OCc1ccccc1	i	i	i	i	62.1	i
Cc1ccc(C2CC(c3cccs3)=NN2C(=O)CCl)cc1 (stereo unspecified)	i	i	i	i	62	i
Cc1ccc(Cc2c(-c3cccc(Br)c3)nc3ccc(Br)cn23)cc1	i	i	i	i	i	i
CN(C(=O)CSc1ncnc2ccccc12)C1CCCCC1	i	i	i	i	85.5	i
COc1ccc([C@H]2CC(=O)C=C(c3cccc(C#N)c3)C2)cc1	i	i	i	i	44.7	i
COc1ccccc1C1CC(c2cccs2)=Nc2ccccc2S1 (stereo unspecified)	i	i	40.8	i	53.1	i
